# Assays:
# Assay in all cases: DAPPL (digital affinity profiling via proximity ligation, sequencing); 10 mM Tris-HCl pH 7.5, 50 mM NaCl, 1 mM DTT, 4% glycerol, room temperature, 30 min; GST-TFs on glutathione beads, 16-mer random dsDNA library, 0.1% formaldehyde crosslink after washing; high values mean tight binding
# FLI1 = biological target: T1, FLI1 (Homo sapiens, UniProt Q01543 1-452); conditions: protein: recombinant; tags: N-terminal GST; dsDNA, one strand shown
# T1 sequence: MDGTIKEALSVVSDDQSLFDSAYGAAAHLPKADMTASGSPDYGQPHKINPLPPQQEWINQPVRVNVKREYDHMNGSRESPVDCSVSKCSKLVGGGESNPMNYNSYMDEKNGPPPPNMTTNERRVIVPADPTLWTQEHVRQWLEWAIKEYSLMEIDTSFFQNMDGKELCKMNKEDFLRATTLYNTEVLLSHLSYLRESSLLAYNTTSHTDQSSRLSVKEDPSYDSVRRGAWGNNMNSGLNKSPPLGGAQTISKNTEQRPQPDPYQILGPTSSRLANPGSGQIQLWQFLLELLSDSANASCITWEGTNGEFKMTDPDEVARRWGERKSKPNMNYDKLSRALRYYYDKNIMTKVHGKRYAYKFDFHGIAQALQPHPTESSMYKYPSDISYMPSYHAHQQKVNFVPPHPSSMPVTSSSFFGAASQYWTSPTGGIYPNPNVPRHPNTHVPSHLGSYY
# Outline: (§1)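 Beads coated with glutathione captured GST-fused human transcription factors that had been expressed in yeast, and the factors were then given DNA barcodes and pooled with a tag-only sample. The pools were incubated with 200 nmole of a random double-stranded 16-mer DNA library in Tris/NaCl/DTT/glycerol buffer for 30 min at room temperature, washed, crosslinked with 0.1% formaldehyde and proximity-ligated with BsaI/T4 ligase at 37 °C for 1 h. PCR amplification and Illumina NextSeq500 sequencing came last. Binding signal is each hexamer's read frequency for a factor divided by its frequency for the tag-only sample.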
# ELK1 = biological target: T2, ELK1 (Homo sapiens, UniProt P19419 1-428); conditions: protein: recombinant; tags: N-terminal GST; dsDNA, one strand shown
# T2 sequence: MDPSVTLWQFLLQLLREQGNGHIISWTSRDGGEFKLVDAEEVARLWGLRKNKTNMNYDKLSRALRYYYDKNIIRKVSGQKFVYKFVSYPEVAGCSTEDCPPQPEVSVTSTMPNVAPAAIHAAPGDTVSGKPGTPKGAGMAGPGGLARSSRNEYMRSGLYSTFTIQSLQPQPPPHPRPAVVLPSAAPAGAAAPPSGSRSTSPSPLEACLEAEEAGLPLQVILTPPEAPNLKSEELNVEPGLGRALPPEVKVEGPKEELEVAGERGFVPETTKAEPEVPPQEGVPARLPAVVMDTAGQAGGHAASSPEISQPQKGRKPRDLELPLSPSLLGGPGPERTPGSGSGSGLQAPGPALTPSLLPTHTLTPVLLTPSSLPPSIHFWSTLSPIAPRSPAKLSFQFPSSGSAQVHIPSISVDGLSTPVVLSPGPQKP
# Outline: as §1
# GABPA = biological target: T3, GABPA (Homo sapiens, UniProt Q06546 1-454); conditions: protein: recombinant; tags: N-terminal GST; dsDNA, one strand shown
# T3 sequence: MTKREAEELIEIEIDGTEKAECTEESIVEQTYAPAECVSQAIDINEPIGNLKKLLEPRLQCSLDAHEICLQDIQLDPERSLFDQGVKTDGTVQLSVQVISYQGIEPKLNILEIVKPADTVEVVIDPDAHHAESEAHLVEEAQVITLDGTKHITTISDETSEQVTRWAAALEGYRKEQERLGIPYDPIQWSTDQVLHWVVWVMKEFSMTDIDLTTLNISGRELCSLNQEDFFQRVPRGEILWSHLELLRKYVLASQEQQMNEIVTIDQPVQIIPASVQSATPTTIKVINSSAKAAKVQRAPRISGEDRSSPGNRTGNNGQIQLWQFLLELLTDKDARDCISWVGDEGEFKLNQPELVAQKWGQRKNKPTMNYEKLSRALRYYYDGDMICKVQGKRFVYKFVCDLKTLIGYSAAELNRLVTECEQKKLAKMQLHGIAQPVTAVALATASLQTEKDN
# Outline: as §1
# ERG = biological target: T4, ERG (Homo sapiens, UniProt P11308 1-479); conditions: protein: recombinant; tags: N-terminal GST; dsDNA, one strand shown
# T4 sequence: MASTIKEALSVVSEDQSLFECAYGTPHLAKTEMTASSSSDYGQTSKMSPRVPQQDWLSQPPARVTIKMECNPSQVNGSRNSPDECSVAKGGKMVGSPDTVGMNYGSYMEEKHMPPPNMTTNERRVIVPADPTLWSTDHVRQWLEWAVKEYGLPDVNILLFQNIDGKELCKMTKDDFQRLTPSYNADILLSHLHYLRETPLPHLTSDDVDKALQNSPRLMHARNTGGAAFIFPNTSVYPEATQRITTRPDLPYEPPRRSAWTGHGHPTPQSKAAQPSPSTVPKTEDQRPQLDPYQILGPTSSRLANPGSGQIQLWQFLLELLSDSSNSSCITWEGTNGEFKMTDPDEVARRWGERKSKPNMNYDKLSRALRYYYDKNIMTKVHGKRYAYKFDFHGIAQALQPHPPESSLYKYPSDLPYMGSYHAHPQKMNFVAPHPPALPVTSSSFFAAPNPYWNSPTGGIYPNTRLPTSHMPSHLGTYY
# Outline: as §1
# ELF1 = ELF1 (Homo sapiens, UniProt P32519 1-619); conditions: protein: recombinant; tags: N-terminal GST; dsDNA, one strand shown
# ELF1, sequence (P32519 whole entry): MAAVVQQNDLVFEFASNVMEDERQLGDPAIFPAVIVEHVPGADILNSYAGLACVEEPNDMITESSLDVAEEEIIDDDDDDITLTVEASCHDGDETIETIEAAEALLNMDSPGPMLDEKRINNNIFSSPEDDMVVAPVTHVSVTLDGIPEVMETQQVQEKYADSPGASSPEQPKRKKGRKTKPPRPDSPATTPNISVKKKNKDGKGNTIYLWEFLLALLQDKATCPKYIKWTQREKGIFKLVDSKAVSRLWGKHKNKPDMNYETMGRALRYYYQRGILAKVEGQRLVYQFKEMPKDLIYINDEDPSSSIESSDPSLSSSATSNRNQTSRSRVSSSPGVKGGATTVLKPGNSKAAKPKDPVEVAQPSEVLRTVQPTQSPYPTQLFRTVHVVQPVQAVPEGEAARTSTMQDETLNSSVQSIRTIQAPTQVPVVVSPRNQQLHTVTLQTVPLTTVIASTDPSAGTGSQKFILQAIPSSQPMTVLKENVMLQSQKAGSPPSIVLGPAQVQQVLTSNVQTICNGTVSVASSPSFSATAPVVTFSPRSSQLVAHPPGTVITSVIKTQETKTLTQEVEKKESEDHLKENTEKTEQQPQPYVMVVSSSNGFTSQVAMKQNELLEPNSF
# Outline: as §1
# EHF = biological target: T5, EHF (Homo sapiens, UniProt Q9NZC4 1-300); conditions: protein: recombinant; tags: N-terminal GST; dsDNA, one strand shown
# T5 sequence: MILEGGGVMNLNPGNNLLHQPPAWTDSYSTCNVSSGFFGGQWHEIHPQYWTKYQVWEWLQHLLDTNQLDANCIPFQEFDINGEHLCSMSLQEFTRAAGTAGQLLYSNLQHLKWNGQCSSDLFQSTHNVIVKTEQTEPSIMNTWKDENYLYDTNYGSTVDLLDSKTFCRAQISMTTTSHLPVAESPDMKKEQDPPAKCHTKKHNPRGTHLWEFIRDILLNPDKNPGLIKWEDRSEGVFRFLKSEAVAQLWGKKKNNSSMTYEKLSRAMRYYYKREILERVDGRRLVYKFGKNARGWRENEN
# Outline: as §1
# SPI1 = SPI1 (Homo sapiens, UniProt P17947 1-270); conditions: protein: recombinant; tags: N-terminal GST; dsDNA, one strand shown
# Outline: as §1
# SPIB = SPIB (Homo sapiens, UniProt Q01892 1-262); conditions: protein: recombinant; tags: N-terminal GST; dsDNA, one strand shown
# SPIB, sequence (Q01892 whole entry): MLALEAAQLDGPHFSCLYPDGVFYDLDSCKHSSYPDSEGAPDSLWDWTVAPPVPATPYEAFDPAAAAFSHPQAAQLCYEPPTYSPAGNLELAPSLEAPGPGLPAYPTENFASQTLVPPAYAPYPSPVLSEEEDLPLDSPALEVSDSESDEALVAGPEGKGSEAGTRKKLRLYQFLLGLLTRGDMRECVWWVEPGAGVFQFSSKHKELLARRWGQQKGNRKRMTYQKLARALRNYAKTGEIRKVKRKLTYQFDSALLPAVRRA
# Outline: as §1
# ELK3 = biological target: T6, ELK3 (Homo sapiens, UniProt P41970 1-407); conditions: protein: recombinant; tags: N-terminal GST; dsDNA, one strand shown
# T6 sequence: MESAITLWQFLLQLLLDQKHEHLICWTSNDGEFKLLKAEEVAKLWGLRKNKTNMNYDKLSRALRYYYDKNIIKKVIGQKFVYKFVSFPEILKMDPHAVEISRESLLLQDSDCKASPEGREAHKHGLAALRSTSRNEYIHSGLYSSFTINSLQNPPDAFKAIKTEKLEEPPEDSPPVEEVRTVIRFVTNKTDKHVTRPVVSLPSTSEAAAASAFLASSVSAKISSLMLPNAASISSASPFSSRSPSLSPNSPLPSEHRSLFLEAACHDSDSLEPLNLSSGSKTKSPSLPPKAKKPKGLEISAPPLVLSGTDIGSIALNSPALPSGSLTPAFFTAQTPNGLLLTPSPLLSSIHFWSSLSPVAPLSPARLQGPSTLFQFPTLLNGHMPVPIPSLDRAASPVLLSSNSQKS
# Outline: as §1
# FEV = biological target: T7, FEV (Homo sapiens, UniProt Q99581 1-238); conditions: protein: recombinant; tags: N-terminal GST; dsDNA, one strand shown
# T7 sequence: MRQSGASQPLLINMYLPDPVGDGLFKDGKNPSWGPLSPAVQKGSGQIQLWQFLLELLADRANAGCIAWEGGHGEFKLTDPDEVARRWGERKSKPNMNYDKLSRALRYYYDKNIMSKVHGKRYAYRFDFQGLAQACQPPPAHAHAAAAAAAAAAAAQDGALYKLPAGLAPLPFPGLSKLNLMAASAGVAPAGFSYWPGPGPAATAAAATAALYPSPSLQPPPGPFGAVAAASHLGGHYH
# Outline: as §1
# ETV5 = ETV5 (Homo sapiens, UniProt P41161 1-510); conditions: protein: recombinant; tags: N-terminal GST; dsDNA, one strand shown
# ETV5, sequence (P41161 whole entry): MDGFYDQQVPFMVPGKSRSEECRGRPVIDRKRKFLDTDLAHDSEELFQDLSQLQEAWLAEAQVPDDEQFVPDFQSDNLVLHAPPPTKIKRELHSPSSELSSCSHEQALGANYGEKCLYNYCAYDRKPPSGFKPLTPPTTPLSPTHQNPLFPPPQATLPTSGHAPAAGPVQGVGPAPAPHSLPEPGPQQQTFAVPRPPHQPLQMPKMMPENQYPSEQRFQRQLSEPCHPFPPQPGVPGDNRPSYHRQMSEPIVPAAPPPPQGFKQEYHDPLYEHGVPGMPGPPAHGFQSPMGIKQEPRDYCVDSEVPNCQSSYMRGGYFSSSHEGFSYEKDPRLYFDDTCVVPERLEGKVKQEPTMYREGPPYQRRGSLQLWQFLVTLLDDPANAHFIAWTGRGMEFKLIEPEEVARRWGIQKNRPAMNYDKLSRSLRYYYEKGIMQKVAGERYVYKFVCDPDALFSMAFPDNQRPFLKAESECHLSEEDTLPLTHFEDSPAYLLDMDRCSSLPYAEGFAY
# Outline: as §1
# HSF1 = HSF1 (Homo sapiens, UniProt Q00613 1-529); conditions: protein: recombinant; tags: N-terminal GST; chain copies: 3; dsDNA, one strand shown
# HSF1, sequence (Q00613 whole entry): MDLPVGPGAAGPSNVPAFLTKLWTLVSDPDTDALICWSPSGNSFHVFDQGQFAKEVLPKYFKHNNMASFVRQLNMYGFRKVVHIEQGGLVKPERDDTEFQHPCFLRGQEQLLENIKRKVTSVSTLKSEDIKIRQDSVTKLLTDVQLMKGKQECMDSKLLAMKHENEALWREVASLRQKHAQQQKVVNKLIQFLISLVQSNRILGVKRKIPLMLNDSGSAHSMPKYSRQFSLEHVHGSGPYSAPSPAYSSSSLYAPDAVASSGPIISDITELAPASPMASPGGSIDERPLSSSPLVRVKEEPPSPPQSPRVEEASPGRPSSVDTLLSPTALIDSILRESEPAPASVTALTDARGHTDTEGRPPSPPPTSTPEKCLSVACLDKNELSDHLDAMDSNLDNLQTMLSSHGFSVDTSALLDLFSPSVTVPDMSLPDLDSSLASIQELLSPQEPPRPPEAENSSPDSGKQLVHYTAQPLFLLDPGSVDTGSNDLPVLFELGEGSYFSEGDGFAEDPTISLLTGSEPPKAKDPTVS
# Outline: as §1
# SPIC = biological target: T8, SPIC (Homo sapiens, UniProt Q8N5J4 1-248); conditions: protein: recombinant; tags: N-terminal GST; dsDNA, one strand shown
# T8 sequence: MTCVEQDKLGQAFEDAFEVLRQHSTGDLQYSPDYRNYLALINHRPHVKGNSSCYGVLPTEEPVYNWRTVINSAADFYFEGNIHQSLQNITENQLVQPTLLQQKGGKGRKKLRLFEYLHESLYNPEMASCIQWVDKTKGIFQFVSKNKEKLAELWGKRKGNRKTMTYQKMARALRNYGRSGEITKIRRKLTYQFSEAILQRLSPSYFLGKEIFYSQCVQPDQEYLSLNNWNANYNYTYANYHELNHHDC
# Outline: as §1
# ELF4 = ELF4 (Homo sapiens, UniProt Q99607 1-663); conditions: protein: recombinant; tags: N-terminal GST; dsDNA, one strand shown
# ELF4, sequence (Q99607 whole entry): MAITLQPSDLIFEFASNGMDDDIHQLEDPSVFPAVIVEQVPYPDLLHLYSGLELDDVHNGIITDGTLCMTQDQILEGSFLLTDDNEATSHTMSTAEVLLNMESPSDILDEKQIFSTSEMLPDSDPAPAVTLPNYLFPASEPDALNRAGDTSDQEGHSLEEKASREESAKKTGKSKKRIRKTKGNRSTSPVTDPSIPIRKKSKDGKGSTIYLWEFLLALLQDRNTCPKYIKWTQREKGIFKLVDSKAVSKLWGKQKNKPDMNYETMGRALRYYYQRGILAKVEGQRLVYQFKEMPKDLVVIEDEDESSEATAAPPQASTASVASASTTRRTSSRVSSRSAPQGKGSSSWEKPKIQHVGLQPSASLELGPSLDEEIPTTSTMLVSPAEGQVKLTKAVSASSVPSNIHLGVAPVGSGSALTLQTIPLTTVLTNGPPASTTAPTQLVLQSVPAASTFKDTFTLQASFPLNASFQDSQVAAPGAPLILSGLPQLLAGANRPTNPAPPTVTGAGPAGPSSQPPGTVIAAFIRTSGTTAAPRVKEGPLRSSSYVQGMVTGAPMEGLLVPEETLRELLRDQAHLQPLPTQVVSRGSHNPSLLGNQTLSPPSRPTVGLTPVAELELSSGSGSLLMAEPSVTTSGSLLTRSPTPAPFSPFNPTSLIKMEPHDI
# Outline: as §1
# ELK4 = biological target: T9, ELK4 (Homo sapiens, UniProt P28324-2 1-405); conditions: protein: recombinant; tags: N-terminal GST; dsDNA, one strand shown
# T9 sequence: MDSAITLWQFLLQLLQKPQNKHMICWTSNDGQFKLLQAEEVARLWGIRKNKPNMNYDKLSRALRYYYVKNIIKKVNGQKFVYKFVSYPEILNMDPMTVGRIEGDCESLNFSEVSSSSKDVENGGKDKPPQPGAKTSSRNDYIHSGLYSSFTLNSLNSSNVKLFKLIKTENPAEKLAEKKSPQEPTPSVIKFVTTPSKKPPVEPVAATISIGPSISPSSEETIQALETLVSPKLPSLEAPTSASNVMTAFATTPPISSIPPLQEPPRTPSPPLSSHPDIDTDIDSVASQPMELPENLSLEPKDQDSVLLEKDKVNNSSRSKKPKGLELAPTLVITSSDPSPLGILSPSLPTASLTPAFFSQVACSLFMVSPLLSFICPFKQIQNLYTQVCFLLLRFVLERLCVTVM
# Outline: as §1
# ETV2 = biological target: T10, ETV2 (Homo sapiens, UniProt O00321 1-342); conditions: protein: recombinant; tags: N-terminal GST; dsDNA, one strand shown
# T10 sequence: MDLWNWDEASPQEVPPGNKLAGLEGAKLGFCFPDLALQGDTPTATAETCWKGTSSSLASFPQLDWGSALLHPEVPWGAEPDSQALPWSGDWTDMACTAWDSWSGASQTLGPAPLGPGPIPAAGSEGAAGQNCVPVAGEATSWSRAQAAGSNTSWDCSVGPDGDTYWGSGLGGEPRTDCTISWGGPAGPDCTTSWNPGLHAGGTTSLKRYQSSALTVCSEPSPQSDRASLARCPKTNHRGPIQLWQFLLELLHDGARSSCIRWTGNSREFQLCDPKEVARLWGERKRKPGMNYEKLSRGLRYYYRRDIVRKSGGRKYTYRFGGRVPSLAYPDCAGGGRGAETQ
# Outline: as §1
# ELF3 = biological target: T11, ELF3 (Homo sapiens, UniProt P78545 1-371); conditions: protein: recombinant; tags: N-terminal GST; dsDNA, one strand shown
# T11 sequence: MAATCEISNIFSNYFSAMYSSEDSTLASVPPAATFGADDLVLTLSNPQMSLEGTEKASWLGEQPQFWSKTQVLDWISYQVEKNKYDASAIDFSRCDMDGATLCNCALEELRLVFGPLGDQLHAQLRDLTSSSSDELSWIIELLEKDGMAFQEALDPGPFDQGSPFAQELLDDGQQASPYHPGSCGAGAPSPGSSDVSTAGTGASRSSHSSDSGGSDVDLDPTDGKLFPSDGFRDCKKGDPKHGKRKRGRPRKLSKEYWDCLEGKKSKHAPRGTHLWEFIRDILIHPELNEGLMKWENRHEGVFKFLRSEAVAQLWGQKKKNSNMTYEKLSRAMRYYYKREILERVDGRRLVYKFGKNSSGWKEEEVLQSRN
# Outline: as §1
# CRX = CRX (Homo sapiens, UniProt O43186 1-299); conditions: protein: recombinant; tags: N-terminal GST; dsDNA, one strand shown
# CRX, sequence (O43186 whole entry): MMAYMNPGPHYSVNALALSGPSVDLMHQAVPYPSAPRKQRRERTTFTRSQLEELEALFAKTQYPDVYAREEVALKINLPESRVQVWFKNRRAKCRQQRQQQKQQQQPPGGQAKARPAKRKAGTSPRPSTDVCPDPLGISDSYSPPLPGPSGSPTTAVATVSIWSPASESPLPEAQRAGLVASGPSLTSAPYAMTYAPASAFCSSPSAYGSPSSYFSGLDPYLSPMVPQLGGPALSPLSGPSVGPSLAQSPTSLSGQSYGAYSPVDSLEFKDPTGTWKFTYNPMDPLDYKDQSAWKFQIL
# Outline: as §1
# ETV1 = ETV1 (Homo sapiens, UniProt P50549 1-477); conditions: protein: recombinant; tags: N-terminal GST; dsDNA, one strand shown
# ETV1, sequence (P50549 whole entry): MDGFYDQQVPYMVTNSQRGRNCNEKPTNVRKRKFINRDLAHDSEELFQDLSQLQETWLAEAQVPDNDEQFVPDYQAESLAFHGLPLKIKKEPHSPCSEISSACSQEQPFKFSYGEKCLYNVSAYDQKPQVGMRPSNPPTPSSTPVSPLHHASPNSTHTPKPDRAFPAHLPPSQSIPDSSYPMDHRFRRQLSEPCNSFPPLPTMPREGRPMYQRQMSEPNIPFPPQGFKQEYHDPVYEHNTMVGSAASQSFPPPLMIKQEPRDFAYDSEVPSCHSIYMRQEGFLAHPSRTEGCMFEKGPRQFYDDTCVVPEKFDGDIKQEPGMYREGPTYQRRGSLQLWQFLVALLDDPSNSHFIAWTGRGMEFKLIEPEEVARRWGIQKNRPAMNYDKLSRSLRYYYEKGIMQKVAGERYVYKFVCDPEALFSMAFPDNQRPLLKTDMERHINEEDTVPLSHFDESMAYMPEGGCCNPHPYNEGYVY
# Outline: as §1
sequence,measurement,setting,value
CTAAAC,binding signal,FLI1,"1.24 fold enrichment (6-mer frequency, TF over GST control)"
same,binding signal,ELK1,"1.18 fold enrichment (6-mer frequency, TF over GST control)"
same,binding signal,GABPA,"1.23 fold enrichment (6-mer frequency, TF over GST control)"
same,binding signal,ERG,"1.23 fold enrichment (6-mer frequency, TF over GST control)"
same,binding signal,ELF1,"1.24 fold enrichment (6-mer frequency, TF over GST control)"
same,binding signal,EHF,"1.18 fold enrichment (6-mer frequency, TF over GST control)"
same,binding signal,SPI1,"1.17 fold enrichment (6-mer frequency, TF over GST control)"
same,binding signal,SPIB,"1.19 fold enrichment (6-mer frequency, TF over GST control)"
same,binding signal,ELK3,"1.2 fold enrichment (6-mer frequency, TF over GST control)"
same,binding signal,FEV,"1.21 fold enrichment (6-mer frequency, TF over GST control)"
same,binding signal,ETV5,"1.18 fold enrichment (6-mer frequency, TF over GST control)"
same,binding signal,HSF1,"1.26 fold enrichment (6-mer frequency, TF over GST control)"
same,binding signal,SPIC,"1.18 fold enrichment (6-mer frequency, TF over GST control)"
same,binding signal,ELF4,"1.26 fold enrichment (6-mer frequency, TF over GST control)"
same,binding signal,ELK4,"1.26 fold enrichment (6-mer frequency, TF over GST control)"
same,binding signal,ETV2,"1.33 fold enrichment (6-mer frequency, TF over GST control)"
same,binding signal,ELF3,"1.18 fold enrichment (6-mer frequency, TF over GST control)"
same,binding signal,CRX,"1.47 fold enrichment (6-mer frequency, TF over GST control)"
same,binding signal,ETV1,"1.24 fold enrichment (6-mer frequency, TF over GST control)"

# — PMC7862700, “An all-to-all approach to the identification of sequence-specific readers for epigenetic DNA modifications on cytosine”
